# This is a sample that favours compounds with a hit; in the whole collection about 28% have one here.
# CYP2C19 inhib = human CYP2C19 inhibition; 96,000 compounds, 21% hits; CYP2C19 Supersomes, luciferin-H EGE luminescence, 30 min; P33261; inhibition, % at 5 µM;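 active = CYP2C19 inhibition above a set limit at 5 µM in the primary screen, cut at about 50% in these data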;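 note: plate controls were negative control wells for no effect and 2.5 mM tranylcypromine positive control for full effect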
# CD11b adhes inh = CD11b/CD18-fibrinogen binding inhibition; 93,000 compounds, 0.54% hits; inhibition, % at 10 µM; K562 CD11b/CD18 adhesion to fibrinogen, ATPlite luminescence; Mn2+ added to activate the integrin; P05107+P11215;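 active = primary inhibition of 50% or more at 10 µM, then 40% or more on retest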
# CYP2C19 activ = increases human CYP2C19 enzyme activity; recombinant CYP2C19, luciferin-H EGE luminescence; active compounds read high; 0 = fully inhibited enzyme, 1 = untreated enzyme; activation factor at 5 µM; 96,000 tested, under 10 active;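 active = activation factor of at least 2 at 5 µM in the primary screen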;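 note: 0 = wells with 2.5 mM tranylcypromine and 1 = vehicle-only wells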
# CYP2C9 inh = blocks human cytochrome P450 2C9; P11712; CYP2C9 Supersomes, luciferin-H conversion, luminescence; inhibition, % at 5 µM; 96,000 compounds, 20% hits;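 active = blocking of liver enzyme CYP2C9 beyond about 50% at 5 µM, limit read from the data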
# Target sequence (P11712 whole entry, looked up): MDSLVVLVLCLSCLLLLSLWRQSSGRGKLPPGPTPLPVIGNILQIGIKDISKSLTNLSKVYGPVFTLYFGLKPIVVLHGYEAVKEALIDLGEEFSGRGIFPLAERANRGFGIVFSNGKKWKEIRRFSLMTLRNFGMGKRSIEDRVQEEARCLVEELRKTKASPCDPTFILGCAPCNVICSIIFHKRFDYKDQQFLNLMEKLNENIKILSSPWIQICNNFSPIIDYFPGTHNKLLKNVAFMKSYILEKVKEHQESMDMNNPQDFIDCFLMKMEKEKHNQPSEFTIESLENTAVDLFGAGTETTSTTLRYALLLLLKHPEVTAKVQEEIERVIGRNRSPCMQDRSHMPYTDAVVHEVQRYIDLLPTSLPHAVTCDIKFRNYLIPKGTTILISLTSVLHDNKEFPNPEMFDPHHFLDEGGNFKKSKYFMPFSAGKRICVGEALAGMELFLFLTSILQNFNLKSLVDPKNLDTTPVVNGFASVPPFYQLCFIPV
# CYP2C9 act = increases human cytochrome P450 2C9 activity | P11712 | recombinant CYP2C9, luciferin-H conversion, luminescence; active compounds read high; factor 1 = untreated enzyme, 0 = blocked | activation factor at 5 µM | 96,000 compounds, 1.4% hits | AID 1024;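 active = activation factor of 2 or more for CYP2C9 at a 5 µM dose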;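 note: 0 = sulfaphenazole-blocked wells and 1 = vehicle-only wells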
# CD11b adhes enh = CD11b/CD18-fibrinogen binding enhancement | 93,000 compounds, 0.07% hits | K562 CD11b/CD18 adhesion to fibrinogen, ATPlite luminescence | activation, % at 10 µM | P05107+P11215;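 active = 10 µM primary screen giving 50% or more activity, confirmed by 40% or more on retest at that dose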
# Active calls of the source: *; . = not tested or not shown.
SMILES,CYP2C19 inhib,CD11b adhes inh,CYP2C19 activ,CYP2C9 inh,CYP2C9 act,CD11b adhes enh
CCCCC(=O)Nc1ccc(C(=O)NNC(=O)c2ccccc2Br)cc1,-15.4,.,1.2,2.3,1,.
CS(=O)(=O)N1CCC(C(=O)Nc2c(F)cccc2F)CC1,5.6,-6.8,0.9,-2.2,1,-1.3
Cc1n[nH]c(C)c1CCC(=O)N/N=C/C=C/c1ccccc1,.,-23.2,.,.,.,4.6
COc1ccc(CC(C(=O)Nc2cccc(F)c2)c2nn[nH]n2)c(OC)c1 (stereo unspecified),29.0,2.4,0.7,32.1,0.7,2.9
COc1cc(C=O)ccc1OCCOCCOc1cc(C)ccc1Cl,49.9,20.1,0.5,51.8*,0.5,-4.1
COc1cc(NC(=O)CN2CCN(c3ccccc3F)CC2)c(C)cc1[N+](=O)[O-],.,3.7,.,.,.,37.4
COc1ccc(CCn2c(=S)[nH]c3cc(C(=O)NCc4ccco4)ccc3c2=O)cc1OC,42.4,27.9,0.6,59.8*,0.4,21.7
O=C(O)CN1C(=O)SC(Nc2ccc(Cl)cc2)C1=O (stereo unspecified),15.9,-5.3,0.8,0.0,1,-4.2
COC(=O)c1ccc(C(=O)OC)c(NC(=O)CN(C)Cc2ccc(Cl)c(Cl)c2)c1,.,-3.8,.,.,.,1.6
Clc1ccc(OCc2nnc(-c3ccccc3Br)o2)cc1,96.3*,-16.6,0,14.1,0.9,-0.9
CCc1ccc(Nc2nc(N)nc(CSc3nnnn3-c3ccccc3)n2)cc1,10.2,16.9,0.9,12.2,0.9,1.3
Cc1ccc(-c2nc(N/N=C/c3ccncc3)c3ccccc3n2)cc1,97.9*,103.4*,0,94.2*,0.1,-8.9
CCOc1ccc(S(=O)(=O)Nc2nc3ccccc3nc2N2CCN(C)CC2)cc1,18.1,-6.3,0.8,56.3*,0.4,4.4
COC(=O)c1oc2ccccc2c1-n1cccc1,14.5,-60.3,0.9,21.0,0.8,-1.0
COC(=O)c1ccc(C2C(Oc3ccccc3)C(=O)N2CCc2ccc(OC)c(OC)c2)cc1 (stereo unspecified),0.0,.,1,1.0,1,.
CCOC(=O)C1C(=O)Oc2ccc3ccccc3c2C1C1CCOC1=O (stereo unspecified),59.8*,0.2,0.4,-80.9,1.8,-1.5
CCSc1nnc(NC(=O)CSc2nc3c(cc2C#N)CCCC3)s1,18.2,.,0.8,51.2*,0.5,.
O=C(Nc1ccccc1-c1nnn(CC(=O)N2CCCc3ccccc32)n1)c1ccco1,54.4*,15.9,0.5,89.8*,0.1,-3.8
COc1cccc(C(=O)Cn2c(N3CCOCC3)nc3c2c(=O)n(C)c(=O)n3C)c1,5.1,5.7,0.9,39.3,0.6,-1.3
O=C(O)c1c(-c2ccccc2)c2oc3ccccc3c2[nH]c1=O,-13.2,9.4,1.1,-3.9,1,-3.8
c1ccc(NCc2nc(-c3ccccc3)no2)cc1,87.4*,-17.1,0.1,76.5*,0.2,3.5
CN(CCCNC(=O)c1cn(C)c2ccc(S(=O)(=O)N(C)C)cc2c1=O)c1ccccc1,22.6,11.0,0.8,60.1*,0.4,4.0
Cc1nc2ccc(N)cc2c(=O)n1Cc1ccc(Cl)cc1,98.7*,-2.3,0,84.5*,0.2,-0.5
COc1ccc(-n2nnnc2-c2cn(C)nc2C(F)(F)F)cc1,49.7,.,0.5,16.2,0.8,.
COc1ccccc1C1CC(c2cccs2)=Nc2ccccc2S1 (stereo unspecified),89.9*,-5.8,0.1,80.5*,0.2,-1.7
COc1ccc2[nH]c(C)c(C(=O)CN3CCc4cc(OC)c(OC)cc4C3)c2c1,5.5,0.1,0.9,41.9,0.6,-1.1
O=C(Nc1ccc(Cc2ccc(NC(=O)C3CC3)c(O)c2)cc1O)C1CC1,13.2,-19.9,0.9,69.9*,0.3,0.8
CCC1(C)Cc2nc3[nH]c(=S)n(-c4ccc(C)cc4)c(=O)c3cc2CO1 (stereo unspecified),.,-22.0,.,.,.,62.5
CCC(=O)Nc1cccc(-c2cnc3ccccc3n2)c1,50.6*,-31.4,0.5,-14.8,1.1,0.7
Cc1ncoc1C(=O)Nc1cccc(Cl)c1C,7.2,.,0.9,9.2,0.9,.

# Source: PubChem (Sanford-Burnham Center for Chemical Genomics)
